High-throughput results from PubChem.
Most compounds without a hit are left out; they make up all but 5.7% or so of the library.
PI5P4Ka inh: qHTS for Inhibitors of phosphatidylinositol 5-phosphate 4-kinase (PI5P4K); hit rate 1.2% among 330,000; AID 652105, 2013; Phosphatidylinositol 5-phosphate 4-kinase type-2 alpha (Homo sapiens), P48426; max response, %; PI5P4Kalpha enzyme, ADP-Glo luminescence, 60 min; hits give low values; active = max response of -50% or lower; inconclusive = between -30% and -50%; inactive = -30% or higher; also: value at the top dose of about 77 µM; % is scaled to controls: 0 for no effect and ±100 for the full control effect
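Quantitative HTS of the MLSMR library against PI5P4Kalpha with substrate. ATP added last at 5 microM final; room temperature, 60 minutes. Remaining ATP depleted, ADP converted and read as luminescence.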
JMJD2E inh: qHTS Assay for Inhibitors of Human Jumonji Domain Containing 2E (JMJD2E); JMJD2E catalytic domain, FDH-coupled NADH fluorescence (FDH is formaldehyde dehydrogenase); hit rate 1.6% among 230,000; Potency, µM (doses to about 57.1 µM), without a hit: at the highest dose activity change, negative = inhibition, most hits filed as inhibitors; Lysine-specific demethylase 4E (Homo sapiens), B2RXH2; active = well fitted inhibition curve with a large enough effect, not every such curve was filed as active; inconclusive = small, poorly fitted or top-dose-only effect, or another doubt; inactive = no such curve, though single readings can be large or run the other way;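 also: potency is read from the fitted curve at half-maximal effect; 0% = wells with enzyme and -100% = buffer wells without enzyme; nearly all actives have a fitted effect of over 50% in size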
BAZ2B block: qHTS Assay for Inhibitors of BAZ2B | Bromodomain adjacent to zinc finger domain protein 2B (Homo sapiens), Q9UIF8 | AlphaScreen BAZ2B-H3K14Ac peptide displacement | Potency, µM (top dose mostly 114 µM), for the others: at the highest dose activity change, negative = inhibition, most hits filed as inhibitors | hit rate 4.4% among 360,000; also: potency is read from the fitted curve at half-maximal effect; % is scaled to controls: 0 for no effect and ±100 for the full control effect; nearly all actives have a fitted effect of over 60% in size
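AlphaScreen displacement: compounds (up to 110uM) incubated 30 min at room temperature with a preformed 50 nM BAZ2B/50 nM biotinylated H3K14Ac peptide complex in PBS pH 7.4 with Tween-20. Donor and acceptor beads at 10 ug/mL final added, 20 min light-protected before reading.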
HP1b chromo inh: HTS for Inhibitors of HP1-beta Chromodomain Interactions with Methylated Histone Tails. hit rate 0.56% among 390,000. AID 540317, 2011. AlphaScreen HP1-beta / biotin-H3K9me3 peptide binding. Chromobox protein homolog 1 (Homo sapiens), P83916. Potency, µM (doses to about 114 µM), inactives show at the top dose activity change, negative = inhibition, most hits filed as inhibitors; also: potency is read from the fitted curve at half-maximal effect; nearly all actives have a fitted effect of over 70% in size
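AlphaScreen: HP1-beta (50 nM) preformed 30 min with biotin-H3(1-18)K9me3 peptide (50 nM) in PBS pH 7.4, 0.01% Tween-20. Compound added for 30 min at RT, then streptavidin donor/nickel chelate acceptor beads (10 ug/mL) for 30 min.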
L3MBTL1 inh: qHTS Assay for the Inhibitors of L3MBTL1 | Lethal(3)malignant brain tumor-like protein 1 (Homo sapiens), Q9Y468 | AlphaScreen L3MBTL1–H3K9me1 peptide binding | Potency, µM (titrated, usually from 57.1 µM), without a hit: top-dose activity, negative = inhibition, most hits filed as inhibitors | hit rate 0.66% among 230,000 | AID 485360, 2010; also: potency is read from the fitted curve at half-maximal effect; % is scaled to controls: 0 for no effect and ±100 for the full control effect; nearly all actives have a fitted effect of over 60% in size
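AlphaScreen assay: L3MBTL1 (50 nM final) was preincubated 30 min at room temperature with biotinylated H3(1-15)K9me1 peptide (75 nM final), then 30 min with library compounds; streptavidin donor and nickel chelate acceptor beads (10 ug/mL final) added, 30 min dark.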
JMJD2A Tudor inh: qHTS Assay for Inhibitors of JMJD2A-Tudor Domain; AlphaScreen JMJD2A-Tudor / H3K4me3 peptide binding; AID 504339, 2011; Lysine-specific demethylase 4A (Homo sapiens), O75164; Potency, µM (series often up to 114 µM), without a hit: at the top dose activity change, negative = inhibition, usual class: inhibitors; hit rate 4.4% among 390,000; also: potency is read from the fitted curve at half-maximal effect; % is scaled to controls: 0 for no effect and ±100 for the full control effect; nearly all actives have a fitted effect of over 50% in size
An asterisk follows results filed as active; ? = inconclusive; / = not tested or not shown; [ ] = remark or other dose. Unless noted, calls follow the shape of the dose curve; as a rule, active = well fitted inhibition curve with a large enough effect; inconclusive = small, poorly fitted or top-dose-only effect; inactive = no such curve, though single readings can be large or run the other way.

SMILES	PI5P4Ka inh	JMJD2E inh	BAZ2B block	HP1b chromo inh	L3MBTL1 inh	JMJD2A Tudor inh
CCc1cccc(NC(=O)c2cc3c(=O)n(Cc4ccccc4)ccc3nc2C)c1	/	/	-13%	?	/	-32%
Cc1cccc(C)c1NC(=O)C(c1ccnc2ccccc12)n1c(=O)c(-c2ccco2)nc2ccccc21 (centres undefined)	-72*	/	/	/	/	/
O=c1oc2ccccc2cc1-c1csc(Nc2nc3ccc(F)cc3s2)n1	/	-12%	-6%	/	-6%	/
CC(C)Cn1c(-c2csc3c2CCCC3)n[nH]c1=S	-3	?	?	1%	-7%	79µM*
CCN1CCN(c2ccc(S(=O)(=O)N3CCCCC3)cc2NC(=O)COc2cc(C)ccc2Cl)CC1	-8	/	79µM*	-27%	-18%	?
COc1ccc(C2C(C(=O)c3ccc(C)o3)=C(O)C(=O)N2Cc2cccnc2)cc1OC (centres undefined)	-1	/	-26%	25%[57 µM]	/	20µM*
Cc1c(C(=O)c2ccccc2)c2ccccn2c1CCc1ccccn1	0	?	71µM*	18%	?	-35%
COc1cc(-c2n[nH]c(=S)n2-c2ccc(C)cc2)cc(OC)c1OC	-10	13%	50µM*	-7%	-22%	5µM*
COC(=O)c1ccc(N2NC(=O)/C(=C/c3cc(OC)c(OC)c(OC)c3)C2=O)cc1	-11	/	-30%	19%	/	-10%
CCOc1cc(/C=C2\CCCc3c2nc2ccccc2c3C(=O)O)ccc1OC	-1	/	79µM*	-5%	/	89µM*
COc1cccc(-c2csc(NC3OC(=O)c4c3ccc(OC)c4OC)n2)c1 (centres undefined)	-4	-3%	79µM*	3%	4%	-20%
CSCCC(C(=O)O)N1C(=O)c2ccc(C(=O)O)cc2C1=O (centres undefined)	4	2%	-10%	21%	-4%	79µM*
Nc1ccccc1Nc1nc2ccccc2[nH]1	0	/	?	-7%	-19%	-26%
CC1=NOC(=O)/C1=C\c1ccc(-c2cc(Cl)ccc2Cl)o1	-23	-8%	?	?	/	?
CCCCC(=O)Nc1nnn(CCC)n1	/	10%	4%	7%	/	-7%
Cn1c(-c2ccccc2)n[nH]c1=S	4	-8%	-3%	23%	8%	22µM*
Cc1ccc(S(=O)(=O)Oc2ccc(/C=C3\C(=N)N4N=C(S(C)(=O)=O)SC4=NC3=O)cc2)cc1	-57*	/	50µM*	-9%[57 µM]	/	35µM*
COc1cc(OC)cc(N(C(=O)c2ccco2)C(C(=O)NC2CCCC2)c2ccc(N(C)C)cc2)c1 (centres undefined)	29	6%	?	-20%	-20%	?
COc1cccc(OC)c1OCC(C)CNCC1CCCO1 (centres undefined)	/	?	?	71µM*	/	3.5µM*
Cc1nc2nc(-c3ccc(Cl)cc3Cl)nn2c(C)c1CCC(=O)Nc1ccc(F)cc1	/	/	-4%	25%	/	-5%
O=[N+]([O-])c1ccccc1N=NNc1ccccc1	8	/	/	?	/	20µM*
CCOc1ccc(/C=C(\C#N)C(=O)NCC2CCCO2)cc1OCC (centres undefined)	2	-26%	-5%	21%	3%	3%
CSc1nnc(N2C(=O)C(O)=C(C(=O)c3ccco3)C2c2ccc(F)cc2)s1 (centres undefined)	-1	/	?	39%	/	-3%
Cc1ccc(-c2onc(C)c2C)cc1S(=O)(=O)NC1CCCCC1	/	/	3%	29%	/	4%
CN(Cc1ccccc1)c1ccc(N2C(=O)CCC2=O)cc1[N+](=O)[O-]	-3	5%	?	5%	/	?
